High-throughput results: PubChem BioAssay, several laboratories
Myeloid diff MLP: compounds promoting myeloid differentiation. ER-HoxA9 myeloid progenitors, lysozyme-GFP differentiation, flow cytometry. calls only at 10 µM. 360,000 tested, 1% active. AID 624256;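 active = normalized GFP-positive differentiation at or above the plate's own cutoff, the solvent-only control mean plus 3 SD; inconclusive = no clear call, values can overlap the other calls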;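 note: cells exposed to compound for four days before flow analysis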
Rtt109 HAT inh: C. albicans Rtt109 histone acetyltransferase inhibition; Q5AAJ8; purified Rtt109/Vps75, ThioGlo CoA-SH fluorescence, 4 h; inhibition, % at 34.9 µM; 330,000 tested, 0.16% active;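 active = inhibition of at least 50% in every replicate; inconclusive = best replicate reaches 50% inhibition but some replicates fall short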
DAGLB inh: blocks human DAGLB lipase activity | AID 504411 | Q8NCG7 | HEK293T DAGLB membrane lysate, EnzChek fluorogenic substrate | inhibition, % at 5.17 µM | 340,000 tested, 0.059% active; in the data active = inhibition above about 34%;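 note: 0% = enzyme with vehicle and 100% = wells lacking enzyme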
Target sequence (Q8NCG7 whole entry, looked up): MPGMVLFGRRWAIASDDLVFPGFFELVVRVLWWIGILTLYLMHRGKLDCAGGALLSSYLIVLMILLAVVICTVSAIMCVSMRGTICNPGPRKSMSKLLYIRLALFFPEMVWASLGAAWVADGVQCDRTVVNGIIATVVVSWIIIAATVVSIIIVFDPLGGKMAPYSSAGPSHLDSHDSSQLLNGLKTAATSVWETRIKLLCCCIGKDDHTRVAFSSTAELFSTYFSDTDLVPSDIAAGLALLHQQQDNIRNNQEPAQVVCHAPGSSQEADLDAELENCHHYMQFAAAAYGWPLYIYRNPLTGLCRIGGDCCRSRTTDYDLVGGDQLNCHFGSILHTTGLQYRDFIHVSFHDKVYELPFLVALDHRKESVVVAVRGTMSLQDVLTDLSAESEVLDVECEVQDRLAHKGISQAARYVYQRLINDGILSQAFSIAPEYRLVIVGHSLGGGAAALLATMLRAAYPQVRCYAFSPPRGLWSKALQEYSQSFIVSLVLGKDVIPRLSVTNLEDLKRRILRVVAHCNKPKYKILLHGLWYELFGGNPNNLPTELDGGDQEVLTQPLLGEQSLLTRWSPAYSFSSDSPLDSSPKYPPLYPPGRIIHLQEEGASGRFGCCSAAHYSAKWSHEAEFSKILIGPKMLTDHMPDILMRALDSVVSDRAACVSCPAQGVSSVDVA
ABHD5-PLIN5 inh: ABHD5-PLIN5 protein interaction inhibition; inhibition, % at 4 µM; AID 602281; 360,000 tested, 0.78% active; Q00G26+Q8WTS1; Split G. princeps luciferase complementation, luminescence, 4 h;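 active = inhibition above the mean inhibition across every tested compound plus 3 SD, cut at about 22% in these data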;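 note: 0% = DMSO only wells and the 100% control is not disclosed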
Cardio protect: myocardial damage modulation in H9c2 cells; H9c2 cardiomyocytes, H2O2 injury protection, ATPLite, 2 h; protection from H2O2 cell death, % at 20 µM; AID 588492; 360,000 tested, 0.63% active;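 active = compounds giving at least 50% protection of heart cells from peroxide-induced death in the single-dose screen, raw or plate-pattern-corrected value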;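 note: 0% = DMSO wells with peroxide and 100% = DMSO wells without peroxide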
HGIII-sPLA2 inh: Blocks human group III sPLA2 activity | inhibition, % at 12.2 µM | 370,000 tested, 0.56% active | QFRET BODIPY PC-A2 liposome hydrolysis, fluorescence | AID 743126 | Q9NZ20;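 active = inhibition above mean plus 3 SD of compounds lying within the high and low control bounds, cut at about 19% in these data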;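 note: 0% = median of test compound wells and 100% = no enzyme DMSO wells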
Starred values were filed as active, the others as inactive; i = inactive; ? = inconclusive; nt = no result shown; + = active, no number. Hits are enriched below; roughly 2.9% of the tested compounds scored in any of these assays.

SMILES	Myeloid diff MLP	Rtt109 HAT inh	DAGLB inh	ABHD5-PLIN5 inh	Cardio protect	HGIII-sPLA2 inh
O=C(O)Cc1sc(N/N=C\c2ccccc2)nc1-c1ccccc1	i	-3	9	-5	3	23*
COc1ccc2[nH]c(=O)c(CN(CCc3ccccc3)Cc3nnnn3CC3CCCO3)cc2c1 (centres undefined)	i	5	1	2	76*	6
O=C(O)COCC(=O)N1CCCN(c2ccc(C(F)(F)F)cn2)CC1	+	-6	-1	6	-1	4
NC(=O)c1cccc(Nc2nc(C(N)COCc3ccccc3)cs2)n1 (centres undefined)	i	nt	nt	5	88*	9
Cc1ccc(-n2c(SCC(=O)O)nc3sc4c(c3c2=O)C(C)CCC4)cc1 (centres undefined)	i	-7	6	-4	-4	4
Cc1cccc(C=Nc2ccc3c4c(cccc24)CC3)c1O	+	0	-2	-6	5	-16
C[C@H]1CN([C@@H](C)CO)S(=O)(=O)c2ccc(C#CC3(O)CCCC3)cc2O[C@@H]1CN(C)C(=O)Cc1cccnc1	i	nt	-3	4	5	5
O=C(NC(=S)Nc1nc(-c2ccccc2)cs1)c1cccs1	i	5	-4	1	-9	-6
CCOC(=O)/C=C/C(=O)Nc1cccc([N+](=O)[O-])c1	i	108*	0	44*	-19	nt
O=C(NNC(=O)c1nc2ccccc2[nH]1)OCc1ccccc1	i	2	-1	-3	12	8
CCOc1ccc(NC(=S)N(Cc2ccc(N(C)C)cc2)Cc2ccco2)cc1	?	0	1	-5	-12	nt
CC(=O)NC1=NN(C(C)=O)C2(S1)C(=O)N(C(C)=O)c1ccc(C)cc12 (centres undefined)	i	-1	-1	-6	3	-1
O=C1C(Cl)=C(Nc2ccc3cn[nH]c3c2)C(=O)c2ccccc21	?	-2	13	29*	-19	19
CC(=O)n1cc(/C=N/NC(=O)c2ccc([N+](=O)[O-])cc2)c2ccccc21	i	nt	-4	-3	11	1
CC(=O)N/C(=C\c1ccccc1)C(=O)OCC(=O)NC1CCCC1	i	-3	0	4	5	2
CCC(C(=O)OCC(=O)Nc1ccc2[nH]c(=O)[nH]c2c1)c1ccccc1 (centres undefined)	i	7	1	0	0	-7
CC(=O)Nc1cccc(NC(=O)CSc2ccc(-c3ccccn3)nn2)c1	i	3	-3	-6	67*	-1
CN(C(=O)c1cccn(Cc2ccccc2)c1=O)c1ccccc1	i	0	-2	-1	2	3
COc1ccc(-c2c(C)c3ccc(O)cc3oc2=O)cc1	i	-8	-1	-3	7	-25
CCOC(=O)Cn1c(=NC(=O)c2cc(-c3cccs3)nc3ccccc23)sc2cc(S(N)(=O)=O)ccc21	i	-1	-1	9	75*	-7
O=[N+]([O-])c1ccc(N/N=C/C=C/c2ccco2)cc1	i	-2	6	4	-8	-7
CCOC(=O)c1ccccc1NC(=O)CSc1ccc(-c2ccccn2)nn1	i	3	-1	5	57*	4
O=C(OCC(=O)N1CCCC1)c1cc(Cl)ccc1Cl	i	-4	-6	14	6	10
CCN(CC)C(=O)CSc1nc2ccccc2c(=O)[nH]1	i	3	-1	5	65*	3
O=c1cc(CSc2nc3ccccc3c(=O)[nH]2)c2ccc(O)cc2o1	i	1	5	-6	94*	-26
SMILES	Myeloid diff MLP	Rtt109 HAT inh	DAGLB inh	ABHD5-PLIN5 inh	Cardio protect	HGIII-sPLA2 inh
COc1cc(-c2cnc3c(NC=O)cc(-c4cccc(NC(C)=O)c4)cn23)cc(OC)c1OC	?	nt	nt	9	54*	-11
Cc1cc(=O)n2[nH]c(-c3ccccc3)cc2n1	i	4	-3	2	8	1
O=C(Nc1nc(-c2ccccn2)cs1)c1cccc(-n2cnnn2)c1	nt	2	0	16	68*	0
O=C1N=C(N2CCCC2)S/C1=C\c1ccccc1	+	4	-2	2	1	0
CCCCC[C@@H]1CCCCC[C@@H](O)C[C@H](O)[C@H](O)/C=C/C(=O)O1	i	nt	nt	-2	nt	4
CCn1nc(C(=O)NCC2COc3ccccc3O2)c2ccccc2c1=O (centres undefined)	i	-1	-6	-7	-4	-2
CN(C)c1ccc(/C=C2\N=C(c3ccc(Cl)c([N+](=O)[O-])c3)NC2=O)cc1	+	nt	3	4	-1	17
COc1ccc2nc(NC(=O)CN3C(=O)NC4(CCCCC4)C3=O)sc2c1	i	52*	-2	8	-4	-5
CCCCn1c(=N)n(CC(O)COc2cccc(C)c2)c2ccccc21 (centres undefined)	+	-17	1	2	-22	11
O=C1c2ccccc2C(=O)N1/N=C/c1ccc(O)c(O)c1	i	-11	-2	-3	62*	-2
O=C(Nc1cccc(Cl)c1)c1nc[nH]c1C(=O)NCCCCNC(=O)c1[nH]cnc1C(=O)Nc1cccc(Cl)c1	i	-4	4	1	74*	4
CCc1sc(C(=O)Nc2cccc(C(C)=O)c2)cc1C	i	52*	-3	-1	-4	-9
CC(C)C(=O)N1CC[C@H]2[C@H](CCCN2Cc2ccccc2)C1	nt	nt	nt	nt	nt	10
N#Cc1ccc(CSc2nnc(-c3ccccc3)n2Cc2ccco2)cc1	+	-8	1	4	4	-5
Cc1ccc(C)c(NC(=S)NNC(=O)c2sccc2C)c1	i	8	-1	-2	3	14
O=C(CSc1nnc(-c2cccnc2)o1)c1cc2ccccc2oc1=O	i	-8	-1	-6	51*	-6
O=C(N/N=C/c1cc([N+](=O)[O-])ccc1O)C1CCCCC1	i	8	-4	-8	52*	4
OCCCN=c1cc(-c2ccccc2)oc2ccc(Cl)cc12	i	-6	0	-1	8	-5
CCOC(=O)c1c(C)[nH]c(O)c1C=Nc1ccc(Cl)cc1	i	3	-3	-4	52*	-8
COc1cccc(CN(C(=O)c2cc3ccccc3oc2=O)C2CC2)c1	i	-1	1	2	5	1
Cc1nc2c(cnn2-c2ccccc2)c(=O)[nH]1	i	0	-1	-4	2	3
COc1cc(/C=N/NC(=O)c2sc3nc(C)cc(C)c3c2N)ccc1O	i	-4	nt	7	53*	-6
